Experiment [1] concerns the target Albumin (Bos taurus) (UniProt P02769). Briefly: bovine serum albumin binders on microarray, profiling panel, artefact control for SMM control protein annotation, biochemical, small-molecule microarray, Alexa647 label, 635/667 nm fluorescence (AID 1118).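 Also: score merges 667 nm emission intensity and signal-to-noise per printed compound spot.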 The settings on record: BSA-A647 binding, fluorescence 635 nm, higher = more signal.
A short description of experiment [2]: small-molecule microarray binders of probe aXIP, primary screen, biochemical, NeuroSMM set, 635/667 nm fluorescence (AID 1119).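 Also: probe is the protein aXip251-270 applied at 1 µg/mL to compound-printed slides; binding of probe to printed compounds measured as 667 nm fluorescence plus signal to noise.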 The note with it: higher = more signal, called active from +8 up or from −8 down.
Experiment [3] can be described thus: small-molecule binders of probe aNOTCH3, primary screen, biochemical, small-molecule microarray, 635/667 nm fluorescence (AID 1120).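 Also: probe is a biotin-tagged antibody raised against NOTCH3 rather than NOTCH3 protein; score merges spot fluorescence near 667 nm with spot signal to noise.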 The note with it: higher = more signal.
Experiment [4] is described as follows: small-molecule binders of probe aNOTCH2, primary screen, biochemical, small-molecule microarray, 635/667 nm fluorescence (AID 1121).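 Also: score merges feature fluorescence read at 667 nm with its signal to noise.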 The note with it: higher = more signal.
In experiment [5] the target is Carbonic anhydrase 2 (Homo sapiens) (UniProt P00918). The experiment can be described thus: CAII small-molecule binders, profiling panel, biochemical, small-molecule microarray, Alexa647-labelled CAII (AID 1122). The note with it: CAII-A647 binding fluorescence, higher = more signal.
Experiment [6] is described as follows: COS7 lysate on small-molecule microarray, probe aHis, 635 nm (AID 1123).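 Also: z-score combines 667nm fluorescence intensity with signal-to-noise per printed compound spot.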 The note with it: COS7 cell lysate, fluorescence, higher = more signal.
The nature of experiment [7]: compound binding in COS7 lysate, probe aLAP1, primary screen, cell lysate, small-molecule microarray (AID 1124).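 Also: lysate comes from COS7 cells expressing LAP1 and is applied at 0.3 µg/mL; score merges spot fluorescence near 667 nm with signal-to-noise over triplicate slides.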 The note with it: probe aLAP1, fluorescence, higher = more signal.
Experiment [8] relates to Sam68 (KHDRBS1). The experiment can be described thus: Sam68 small-molecule binders, primary screen, biochemical, small-molecule microarray, 635 nm fluorescence (AID 1125).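 Also: score merges 667 nm channel intensity with signal to noise over triplicate slides.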 The settings on record: small-molecule microarray binding, higher = more signal.
For experiment [9], the system named is Chordin-like protein 2 (CHRDL2). Briefly: CHRDL2 small-molecule binders, primary screen, biochemical, small-molecule microarray, 635 nm fluorescence (AID 1126).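 Also: printed compound slides probed with Chrdl2 protein at 4 µg/mL for 1 h at 4 C; score merges 667 nm emission intensity with signal to noise over three replicate slides.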 The settings on record: small-molecule microarray binding, fluorescence 635 nm; higher = more signal.
In experiment [10] the target is Concanavalin-A (Canavalia ensiformis) (UniProt P02866). Briefly: ConA small-molecule binders, primary screen, artefact control for SMM control protein annotation, biochemical, small-molecule microarray, Alexa647 label, 635 nm (AID 1127).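 Also: z combines 667 nm emission intensity with signal-to-noise across three replicate slides.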 The note with it: ConA-A647 binding fluorescence, higher = more signal.

Calls of active or inactive are those of the source.

Sequence of Albumin (Bos taurus) (P02769 whole entry, looked up): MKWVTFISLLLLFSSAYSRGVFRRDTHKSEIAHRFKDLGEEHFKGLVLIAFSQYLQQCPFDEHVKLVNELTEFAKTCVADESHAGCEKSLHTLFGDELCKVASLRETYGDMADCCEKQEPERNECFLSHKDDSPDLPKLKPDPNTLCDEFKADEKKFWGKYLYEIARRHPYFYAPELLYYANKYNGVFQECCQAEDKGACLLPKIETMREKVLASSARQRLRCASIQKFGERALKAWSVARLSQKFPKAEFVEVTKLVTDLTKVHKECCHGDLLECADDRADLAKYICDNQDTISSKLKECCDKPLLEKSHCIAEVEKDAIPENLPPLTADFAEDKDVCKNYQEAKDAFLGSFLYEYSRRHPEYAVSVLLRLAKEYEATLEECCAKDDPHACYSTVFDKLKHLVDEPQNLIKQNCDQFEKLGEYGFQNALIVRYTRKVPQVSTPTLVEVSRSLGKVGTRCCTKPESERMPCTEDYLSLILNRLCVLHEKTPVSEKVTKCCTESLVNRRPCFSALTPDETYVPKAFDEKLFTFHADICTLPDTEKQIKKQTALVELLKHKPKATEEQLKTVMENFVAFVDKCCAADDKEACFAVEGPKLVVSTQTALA
Sequence of Concanavalin-A (Canavalia ensiformis) (P02866 whole entry, looked up): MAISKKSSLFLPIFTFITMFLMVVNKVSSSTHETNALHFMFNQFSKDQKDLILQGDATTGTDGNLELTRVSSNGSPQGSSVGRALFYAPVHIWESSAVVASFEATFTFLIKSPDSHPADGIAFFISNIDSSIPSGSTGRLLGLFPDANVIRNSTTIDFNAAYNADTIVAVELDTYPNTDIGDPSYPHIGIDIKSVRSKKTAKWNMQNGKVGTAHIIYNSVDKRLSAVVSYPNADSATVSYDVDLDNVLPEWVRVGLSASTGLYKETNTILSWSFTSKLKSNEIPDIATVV

For `C=CCN1C(=O)[C@]2(COC(c3ccc(OCCCO)cc3)=N2)Cc2ccccc21`, the composite z-score was 0.284 in experiment [1]; -0.0362 in [3]; -0.0583 in experiment [4]; 0.627 in experiment [5]; 2.78 in experiment [6]; 1.11 in experiment [7]. Moreover, the composite z-score in experiment [8] was 0.487; in experiment [9] it was 0.0453; in experiment [10], 0.953. Besides, the composite Z-score in [2] is -0.586 (inactive).

In the case of `COc1ccc([Si](C)(C)[C@H]2[C@H](CC(=O)N(CCO)Cc3ccccc3)O[C@@]3(C(=O)N(Cc4cccc(N5C(=O)c6cccc7cccc5c67)c4)c4ccccc43)[C@@H]2C)cc1`, the composite z-score is 0.375 in experiment [1]; -0.0821 in experiment [3]; -0.154 in experiment [4]; 0.519 in experiment [5]; 0.934 in experiment [6]; 0.228 in [7]. Moreover, the composite z-score in experiment [8] is 0.75; in experiment [9], -0.108; in experiment [10], 1.09. The composite Z-score in [2] was -0.025 (inactive).

As to `CCOC(=O)C1=C[C@@H](C(C)(C)C)N(S(=O)(=O)c2ccc(C)cc2)[C@H]1c1ccc(Cl)c(Cl)c1`, the composite z-score in experiment [1] was 0.867; in [3], 0.163; in [4], 0.0601; in [5], 0.497; in experiment [6], 1.79; in experiment [7] it was 1.03. For the same compound, the composite z-score came out at 1.3 in experiment [8], 0.185 in experiment [9] and 1.16 in experiment [10]. Moreover, the composite Z-score in experiment [2] was -0.179 (inactive).

`C=CC[C@@]1(C(=O)OC)N=C(c2ccc(OCCCO)cc2)O[C@@H]1c1ccccc1CN=[N+]=[N-]`: the composite z-score in [1] was -0.13; in experiment [3], 0.0419; in experiment [4], -0.102; in experiment [5], 0.586; in [6] it was 1.48; in experiment [7], -0.11. In addition, the composite z-score in [8] came to 0.38; in [9] it was 0.373; in experiment [10], 0.518. Also, in [2], the composite Z-score is -0.169 (inactive).

For the compound `CC(C)C[C@@H]1NC(=O)[C@@H]2C[C@H](C(=O)NCCCCN(C)C)[C@H](c3ccc(O)cc3)N2C1=O`, the composite z-score in [1] is -0.0836; in experiment [3] it was -0.236; in [4] it was -0.124; in experiment [5], 0.335; in [6] it was 0.732; in experiment [7], 0.148. Moreover, the composite z-score in experiment [8] is 0.225; in [9], -0.631; in experiment [10], -0.0663. Besides, the composite Z-score in experiment [2] was 0.0699 (inactive).

Regarding `CCOC(=O)C=Cc1cccc(OC)c1O`, the composite z-score in [1] is 0.576; in experiment [3] it was -0.426; in experiment [4], -0.14; in [5], -0.288; in experiment [6] it was 0.0252; in experiment [7] it was -0.15. Moreover, the composite z-score in experiment [8] is 0.0147; in [9], -1.32; in experiment [10] it was 0.149. The composite Z-score in experiment [2] was 0.229 (inactive).

On to `NC(=O)NCC#Cc1ccc2c(c1)[C@]1(C(=O)N2)[C@H](C(=O)NC[C@H](O)c2ccccc2)[C@H]2C(=O)O[C@H](c3ccccc3)[C@H](c3ccccc3)N2[C@@H]1c1ccccc1OCCO`, for which the composite z-score in [1] was 0.308; in experiment [3], -0.0003; in experiment [4], -0.164; in experiment [5], 0.539; in [6], 1.54; in experiment [7] it was 0.564. In addition, the composite z-score was 0.854 in [8], -0.769 in [9] and 0.913 in experiment [10]. Moreover, the composite Z-score in experiment [2] was 0.15 (inactive).

On to `CCCC[C@@H]1C[C@H]1[C@@H](NC(=O)c1ccccc1)c1ccc(-c2ccccc2)cc1`, for which the composite z-score in [1] is 0.891; in [3] it was -0.0647; in [4], -0.128; in [5] it was 0.498; in experiment [6], 1.17; in experiment [7] it was -0.146. The figures for the composite z-score in experiment [8], in [9] and in [10] were 0.893, -0.995 and 0.147, respectively. Besides, the composite Z-score in [2] was -0.0708 (inactive).

In the case of `Cc1ccc(S[C@]2(C(=O)NCC(F)(F)F)CC(=O)N(C3Cc4ccccc4C3)[C@@H]2c2ccc(CO)cc2I)cc1`, the composite z-score in experiment [1] is 0.0944; in experiment [3], -0.207; in experiment [4] it was -0.156; in experiment [5] it was 0.629; in experiment [6] it was 0.403; in experiment [7], -0.245. In addition, the composite z-score is -0.292 in [8], -1.18 in [9] and -1.71 in experiment [10]. Also, the composite Z-score in experiment [2] was 0.325 (inactive).

Regarding `COCC1=C([C@H](O)CCc2ccccc2)[C@H](CO)[C@@H]2C(=O)N(Cc3ccccc3)C(=O)[C@@H]2C1`, the composite z-score was -0.103 in [1]; -0.0456 in experiment [3]; -0.129 in experiment [4]; -0.0186 in [5]; 0.0949 in [6]; -0.102 in experiment [7]. In addition, the composite z-score is -0.0322 in experiment [8], 0.422 in [9] and 0.0998 in [10]. In addition, the composite Z-score in experiment [2] is 0.0653 (inactive).

Consider `C=CC[C@@]1(C(N)=O)N=C(c2ccc(OCCCO)cc2)O[C@@H]1c1ccccc1N=[N+]=[N-]`, for which the composite z-score came to 0.225 in [1]; 0.116 in [3]; 0.468 in experiment [4]; 0.555 in experiment [5]; 1.64 in experiment [6]; 1.82 in [7]. The composite z-score amounted to 0.934 in [8], 1.16 in experiment [9] and 0.126 in experiment [10]. Also, the composite Z-score in [2] is -0.56 (inactive).

Regarding `CC(C)N1C(=O)c2ccccc2[C@](C)(C(=O)NCCCN(C)C)[C@@H]1c1ccc(CO)cc1`, the composite z-score in [1] was 0.222; in experiment [3], -0.149; in experiment [4] it was -0.0903; in [5], 0.526; in experiment [6], 1.45; in experiment [7], 1.01. Also, the composite z-score in experiment [8] is -0.283; in experiment [9], -0.85; in [10] it was -1.41. In addition, in [2], the composite Z-score was -0.264 (inactive).

As to `CC(C)[Si]1(C(C)C)O[C@@H](c2ccccc2)c2cc(-c3ccc(-c4ccc(Cl)c(Cl)c4)o3)nc(CCc3ccccc3)c21`, the composite z-score in experiment [1] was -1.24; in experiment [3], -0.226; in experiment [4], -0.148; in [5], 0.287; in experiment [6], 0.143; in [7], 0.312. Also, the composite z-score in experiment [8] is -0.141; in experiment [9], -1.59; in [10] it was -1.04. For the same compound, in experiment [2], the composite Z-score is 0.0953 (inactive).
